Source: PubChem BioAssay
Hits are enriched below; roughly 10% of the tested compounds scored in any of these assays.
HPGD block: qHTS Assay for Inhibitors of HPGD (15-Hydroxyprostaglandin Dehydrogenase) | Potency, µM, for inactives: at the highest dose activity change, negative = inhibition, hits mostly inhibitors | purified HPGD, NADH fluorescence kinetic, PGE2 substrate | 4.3% of 150,000 active | AID 894, 2007; note: potency is the fitted concentration of half-maximal effect
Target sequence (P15428 whole entry, looked up): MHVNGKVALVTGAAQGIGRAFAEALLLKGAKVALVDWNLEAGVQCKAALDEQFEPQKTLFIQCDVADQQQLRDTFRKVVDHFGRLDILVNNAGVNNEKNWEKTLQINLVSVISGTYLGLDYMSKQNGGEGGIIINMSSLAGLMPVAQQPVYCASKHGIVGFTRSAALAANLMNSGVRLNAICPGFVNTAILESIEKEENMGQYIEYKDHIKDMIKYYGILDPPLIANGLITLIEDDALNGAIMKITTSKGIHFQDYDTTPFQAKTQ
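20 nM HPGD preincubated 15 min at room temperature with compound in 50 mM Tris-HCl pH 8, 0.01% Tween 20. Started with 1 mM NAD+ and 30 uM prostaglandin E2; NADH fluorescence (360/450 nm) read 5 times over 30-s intervals, last minus first.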
12-hLO inh: qHTS Assay for Inhibitors of 12-hLO (12-human lipoxygenase). Potency, µM (series often up to 57.1 µM), for inactives: at the highest dose activity change, negative = inhibition, hits mostly inhibitors. purified 12-hLO, xylenol orange hydroperoxide absorbance. 0.12% of 150,000 active. Polyunsaturated fatty acid lipoxygenase ALOX12 (Homo sapiens), P18054. AID 1452, 2008; active = well fitted inhibition curve with a large enough effect; inconclusive = small, poorly fitted or top-dose-only effect; note: potency is the fitted concentration of half-maximal effect; nearly all actives have a fitted effect of over 55% in size
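Xylenol orange chromogenic assay: hydroperoxide from 12hLO oxidises Fe(II), giving red-shifted Fe(III)-XO absorbance. Conditions: 150 nM enzyme, 40 uM arachidonic acid, 25 mM Hepes pH 7.0, 0.01% Triton X-100, 30 min, room temperature.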
ALDH1A1 inh: qHTS Assay for Inhibitors of Aldehyde Dehydrogenase 1 (ALDH1A1); Aldehyde dehydrogenase 1A1 (Homo sapiens), P00352; Purified ALDH1A1, NADH fluorescence, propionaldehyde substrate; Potency, µM (doses to about 75.3 µM), for inactives: at the highest dose activity, negative = inhibition, actives largely listed as inhibitors; 7.3% of 220,000 active;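 note: potency is the fitted concentration of half-maximal effect; plate controls were no enzyme wells and a reference inhibitor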
PNC assembly inh: High Content Assay for Compounds that inhibit the Assembly of the Perinucleolar Compartment; activity change (PNC), negative = inhibition, % at 10 µM; AID 2417, 2010; PC3M PTB-GFP, PNC prevalence imaging, 16 h; stronger effect = lower value; 3.1% of 140,000 active;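 active = readout at or below -70, meaning at least 70% loss of cells showing the perinucleolar compartment, a nuclear body marking cancer cells; inconclusive = readout between -30 and a set limit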;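 note: plate controls were DMSO wells for no effect and camptothecin positive control wells for full effect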
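Compounds are pinned in duplicate onto adhered PC3M cells stably expressing GFP-tagged PTB and incubated 16 h at 37 C. Cells are then fixed, nuclei stained with Hoechst, and PNC-positive cells counted.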
LMNA splice mod: qHTS Assay for Modulators of Lamin A Splicing; AID 1487, 2009; 0.01% of 200,000 active; HeLa LMNA splicing GFP/RFP minigene ratio, 48 h; Potency, µM (highest dose often 46.1 µM), without a hit: at the highest dose ratio change, negative = inhibition, usual class: inhibitors; active = well fitted inhibition curve with a large enough effect in the signal ratio, with a control signal flat, not every such curve was filed as active; inconclusive = small, poorly fitted or top-dose-only effect, or effect the other way, or a change in a side signal; the % refers to the signal ratio; note: potency is the fitted concentration of half-maximal effect
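S3 HeLa cells stably expressing lamin A-EGFP splicing minigene plus DsRed2, 600 cells/well, 48 h compound exposure at 37C. Laser-scanning cytometry; analysed as GFP (500-530 nm)/RFP (575-640 nm) total intensity ratio; 0.5% DMSO vehicle.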
An asterisk follows results filed as active; ? = inconclusive; . = no result shown; ! = repeats disagree; [ ] = remark or other dose. Unless noted, calls come from the whole dose curve; as a rule, active = well fitted inhibition curve with a large enough effect (not every such curve was filed as active); inconclusive = small, poorly fitted or top-dose-only effect, or another doubt; inactive = no such curve, though single readings can be large or run the other way. Unless noted, % is set by controls: 0 for no effect and ±100 for the full control effect.

SMILES	HPGD block	12-hLO inh	ALDH1A1 inh	PNC assembly inh	LMNA splice mod
COC(=O)[C@@]1(Cc2ccccc2)[C@H]2c3cc(C(=O)N(C)C)n(C)c3C[C@H]2CN1C(=O)c1ccccc1	-3%	0%	3%	.	.
Cc1[nH]n(-c2ccccc2)c(=O)c1C(c1cccc([N+](=O)[O-])c1O)c1c(C)[nH]n(-c2ccccc2)c1=O	28µM*	-23%	16µM*	?	?
O=c1oc2ccccc2c(O)c1Cc1c(O)c2ccccc2oc1=O	-7%	0%	6.3µM*!	.	?
[O-][Br+2]([O-])O	-8%	-2%	?	.	.
COc1ccccc1N1C(=O)NC(=O)/C(=C\c2cnn(-c3ccccc3)c2)C1=O	.	.	8.9µM*	.	-14%[46 µM]
CC(=O)c1cn(Cc2ccccc2C#N)c2ccccc12	.	.	25µM*	.	.
O=c1[nH]c(=O)n(CCC2=CCCCC2)c(O)c1C=NCc1cccnc1	-14%	1%	25µM*	59	8%
CCOC(=O)c1sc(/N=C/c2c(O)n(-c3ccccc3)c(=O)[nH]c2=O)c(C#N)c1C	25µM*	-1%	11µM*	16	-8%
COc1cc(OC)c(OC)cc1/C=C1/C(=O)NC(=O)N(Cc2ccccc2)C1=O	.	.	5%	.	.
COc1cc(C(C#N)N2CCOCC2)ccc1O (stereo unspecified)	.	-6%	14µM*	-5	6%
NC(=O)c1ccc(C(=O)Nc2ccc([As](=O)(O)O)cc2)cc1	-4%	5%[11.4 µM]	9%[13.5 µM]	.	.
N#CC(Cl)Cl	-10%	-4%	18µM*	.	.
CC(=O)/C=C/c1ccccc1	-9%	-3%	2%	.	.
OC[P+](CO)(CO)CO	-14%	-7%	18%	.	.
Cc1ccccc1-n1c(O)c(/C=N/N2CCCCC2c2cccnc2)c(=O)[nH]c1=O (stereo unspecified)	-10%	-2%	5%	10	?
CC(=O)N1CCN(c2ccc(OCC3CO[C@@](Cn4ccnc4)(c4ccc(Cl)cc4Cl)O3)cc2)CC1 (stereo partly specified)	-2%	-6%	0%	.	.
N[C@H](CP(=O)(O)O)C(=O)O	-3%	-6%	-2%	.	.
O=C1NC(=S)NC(=O)C1C/C=C/c1ccccc1	10µM*	-9%	28µM*	-1	6%
CO[C@@H]([CH2][Hg])CN1C(=O)c2ccccc2S1(=O)=O.Cn1c(=O)c2nc[nH]c2n(C)c1=O	1.4µM*	0%[11.4 µM]	3.2µM*	.	.
O=C1NC(=O)N(Cc2ccccc2)C(=O)/C1=C/c1cnn(-c2ccccc2)c1	.	.	10µM*	.	.
O=c1cccc2n1CC1CC2CN(CCO)C1 (stereo unspecified)	-8%	-5%	2%	.	.
O=C(CC1CCCCC1)c1c(O)c2ccccc2oc1=O	-20%	-9%	-4%	-25	?
C[C@H]1CCCC(=O)CCC/C=C/c2cc(O)cc(O)c2C(=O)O1	14µM*!	-18%	14µM*	?	?
O=C(NC(Oc1ccccc1)C(Cl)(Cl)Cl)c1ccccc1 (stereo unspecified)	-9%	8%	20%	140	12%
CC(N)C(O)c1ccc(O)c(O)c1 (stereo unspecified)	3%	-4%	1%	.	.
SMILES	HPGD block	12-hLO inh	ALDH1A1 inh	PNC assembly inh	LMNA splice mod
CC(COc1ccccc1)N(CCCl)Cc1ccccc1 (stereo unspecified)	0%	-6%	28µM*!	?	?
C[C@@]12CC[C@H]3[C@@H](CCC4=C(O)C(=O)CC[C@]43C)[C@H]1CCC2=O	.	-7%	.	.	.
Clc1nc(Cl)nc(Nc2ccccc2Cl)n1	-3%	-3%	-1%	.	.
N#C/C(=C\c1ccc(O)c(O)c1)C(N)=S	8.9µM*	13µM*	2.2µM*	.	.
O=S(=O)(NCCO)c1cc[c]([Sb])cc1	-2%	.	5%[13.5 µM]	.	.
NC(=O)CI	?	-5%	28µM*	.	?
CC(=O)c1ccc(OC(NC(=O)c2ccco2)C(Cl)(Cl)Cl)cc1 (stereo unspecified)	25µM*	0%	?	52	15%
Cc1cc(/C=C2\C(=O)NC(=O)N(Cc3ccccc3)C2=O)c(C)n1C1CC1	.	.	-9%	.	4%[46 µM]
S=C=NCc1ccccc1	?	-15%	2.8µM*	.	.
CCOC(=O)c1c(/N=C/c2c(O)n(-c3cccc(C)c3)c(=O)[nH]c2=O)sc2c1CCCC2	-22%	5%	?	?	-6%
CC(=O)[O][Hg][c]1ccccc1	0.25µM*	?	0.63µM*	.	?
S=C=Nc1cccc2ccccc12	?	-7%	?	.	.
CN=C=S	-2%	2%	?	.	.
O=C(O)[C@H](Cc1cnc[nH]1)N1C(=O)c2ccccc2C1=O	-1%	6%[11.4 µM]	-7%[13.5 µM]	.	.
CCN(CC)C(=O)c1ccc(NC(=O)c2cccc(F)c2)cc1	14µM*	-6%	1%	1	12%
C=CCOc1ccc(CC2C(=O)N(C)C(=O)N(C)C2=O)cc1	-2%	1%	?	-16	-6%
CC1=C(/C=C/c2ccccc2)CCN(C)C1	-10%	11%	11µM*	23	2%
O=C1/C(=C\c2ccccc2)C[C@@]2(O)[C@H]3Cc4ccc(O)c5c4[C@@]2(CCN3CC2CC2)[C@H]1O5	.	.	0%	.	.
COc1cc2c(cc1OC)[C@@H]1C(=O)c3ccc4oc(C(C)C)cc4c3OC1CO2 (stereo partly specified)	?	-22%	0%	.	.
CCc1ccc(-n2c(O)c(/C=N/N3CCCCC3c3cccnc3)c(=O)[nH]c2=O)cc1 (stereo unspecified)	-16%	-2%	-14%	-100*	-2%
COc1ccc(/C=C2\C(=O)NC(=O)N(Cc3ccccc3)C2=O)c(OC)c1OC	.	.	10µM*	.	.
Oc1cc(Cl)ccc1Oc1ccc(Cl)cc1Cl	7.9µM*	-5%[0.00818 µM]	1%	.	?
O=C1CC(N2CC=C(c3ccc(F)cc3)CC2)C(=O)N1c1ccc(F)cc1 (stereo unspecified)	-8%	-18%	?	-9	8%
C=C1[C@@H](O)C2C=CC[C@H](C)C(=O)[C@@](C)(O)C=C[C@@H](OC(C)=O)[C@@]23C(=O)N[C@H](Cc2ccccc2)[C@@H]3[C@@H]1C (stereo partly specified)	-16%	-3%	-5%	.	.
CCOC(=O)c1ccc(N2C(=O)CC(N3CC=C(c4ccc(F)cc4)CC3)C2=O)cc1 (stereo unspecified)	28µM*	-8%	3.5µM*	-21	24%
Cc1ccc(CC2C(=O)N(C)C(=O)N(C)C2=O)s1	?	-12%	20µM*	?	15%
OCC1OC(n2cnc3c(Cl)ncnc32)C(O)C1O (stereo unspecified)	-3%	0%	3%	.	?
